Results as given in the supplement of paper PMC12494721.
Structures can show the parent of a compound that is named as a salt. A number with no mark means an inactive call.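 The calls were made as follows: for the amine columns active = adjusted P below 0.05 in both replicates with a change the same way and a mean fold change under 0.8 or over 1.25; inactive = the rest.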

What follows are compounds tested on Ruminococcus gnavus DSM 108212 (assay: fold change of 2-Phenylethylamine concentration vs plate DMSO controls (fold change (ratio)); higher = more amine produced, active = hit call of the paper (significant change in both replicates, either direction)). Conditions: incubation time: 27 h, anaerobic, 37 °C.
Method in brief: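 In 80 µL wells, cultures of four gut bacterial strains in mGAM started at OD 0.1 before a 1:1 dilution and grew anaerobically at 37 °C for 27 h. Compounds were added to 20 µM final, except sweeteners at 50 µM final. After extraction of whole cultures with cold acetonitrile/methanol plus 0.1% formic acid and centrifugation, amines were measured by LC–triple-quadrupole MS in dynamic MRM mode against external calibration curves, with within-batch drift correction. Values give fold change over DMSO controls on the same plate, averaged across 2 biological replicates.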

Structure (SMILES) | fold change of 2-Phenylethylamine concentration
O=C1C(CC[S+]([O-])c2ccccc2)C(=O)N(c2ccccc2)N1c1ccccc1 (stereo not given) [Sulfinpyrazone] (20 µM) | 0.887
CCC(C)C(C(=O)OCC[N+](C)(CC)CC)c1ccccc1 (stereo not given) [Valethamate bromide] (20 µM) | 0.963
CCOC(=O)C1=C(C)NC(C)=C(C(=O)OC)C1c1cccc(Cl)c1Cl (stereo not given) [Felodipine] (20 µM) | 0.903
COc1c(N2C[C@@H]3CCCN[C@@H]3C2)c(F)cc2c(=O)c(C(=O)O)cn(C3CC3)c12 [Moxifloxacin] (20 µM) | 0.215 (active)
C[C@H]1COc2c(N3CCN(C)CC3)c(F)cc3c(=O)c(C(=O)O)cn1c23 [Levofloxacin] (20 µM) | 0.823
NC(=O)c1cc[n+](CC2=C(C(=O)O)N3C(=O)[C@@H](NC(=O)C(c4ccccc4)S(=O)(=O)[O-])[C@H]3SC2)cc1 (stereo not given in full) [Cefsulodin Sodium Salt Hydrate] (20 µM) | 0.836
CO[C@@]1(NC(=O)CSCC#N)C(=O)N2C(C(=O)O)=C(CSc3nnnn3C)CS[C@@H]21 [Cefmetazole sodium salt] (20 µM) | 1.13
CCN1CCN(C(=O)N[C@@H](C(=O)N[C@@H]2C(=O)N3C(C(=O)O)=C(CSc4nnnn4C)CS[C@H]23)c2ccc(O)cc2)C(=O)C1=O [Cefoperazone dihydrate] (20 µM) | 0.0394 (active)
CC/C(=C(\c1ccccc1)c1ccc(OCCN(C)C)cc1)c1ccccc1 [Tamoxifen citrate] (20 µM) | 0.738
C#C[C@]1(O)CC[C@H]2[C@@H]3CCC4=CCCC[C@@H]4[C@H]3CC[C@@]21C [Lynestrenol] (20 µM) | 1.01
